From PubChem BioAssay AID652142 (Molecular Libraries Program, Specialized Chemistry Center, …, 2013) come the findings set out here.

In all, about 2,400 compounds went through this assay and fewer than 10 were called active. How the calls were made is not given here. The list is a sample of the results.

In general, inhibition refers to the change of the read-out against control, counted positive when it falls.

In the assay the target is Rac GTPase-activating protein 1 (Homo sapiens) (UniProt Q9H0H5). In words: MgcRacGAP inhibitors via phosphate release, confirmation, orthogonal assay, biochemical, inorganic phosphate detection, Rac1 (AID 652142). The conditions noted are these: MgcRacGAP/Rac1F28L GTP hydrolysis, Biomol green phosphate; stronger effect = higher value; concentration not given here.
Sequence of Rac GTPase-activating protein 1 (Homo sapiens) (Q9H0H5 whole entry, looked up): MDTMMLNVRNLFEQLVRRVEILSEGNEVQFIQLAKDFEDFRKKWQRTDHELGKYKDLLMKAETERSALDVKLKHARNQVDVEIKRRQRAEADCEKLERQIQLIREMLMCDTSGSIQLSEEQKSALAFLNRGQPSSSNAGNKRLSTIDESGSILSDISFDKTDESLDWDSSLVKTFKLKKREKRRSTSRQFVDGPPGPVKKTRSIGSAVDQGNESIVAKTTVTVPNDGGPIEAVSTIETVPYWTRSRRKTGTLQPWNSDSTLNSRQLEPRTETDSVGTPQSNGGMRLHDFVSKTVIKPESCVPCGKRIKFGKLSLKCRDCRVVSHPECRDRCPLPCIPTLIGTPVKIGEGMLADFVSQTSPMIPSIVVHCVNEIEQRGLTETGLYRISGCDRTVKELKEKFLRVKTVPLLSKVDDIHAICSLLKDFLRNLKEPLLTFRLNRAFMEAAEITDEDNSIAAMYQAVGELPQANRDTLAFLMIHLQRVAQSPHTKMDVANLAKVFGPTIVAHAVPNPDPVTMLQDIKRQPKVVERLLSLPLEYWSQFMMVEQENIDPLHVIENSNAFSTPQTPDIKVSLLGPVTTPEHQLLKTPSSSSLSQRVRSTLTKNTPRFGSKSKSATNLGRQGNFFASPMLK
Consider `Cc1nn2cc(-c3ccc(N)cc3)nc2s1`, for which the inhibition is 22.3% (inactive).
Regarding `Oc1ccc(/C=N/Nc2ccnc3cc(Cl)ccc23)cc1O`, the inhibition was 4.55% (inactive).
Consider `Oc1ccc(/C=N\Nc2cc(N3CCOCC3)nc(N3CCOCC3)n2)c(O)c1`, for which the inhibition is 21.8% (inactive).
The same measure for `Nc1ccc(N2CCCC2)c(S(=O)(=O)Nc2cccc(C(F)(F)F)c2)c1`: 29.9% (inactive).
The same measure for `Cc1ccc(-c2cc(C(=O)N3CCN(c4ccc(O)cc4)CC3)c3ccccc3n2)cc1`: 23.8% (inactive).
In the case of `O=C(/C=C/Nc1ccc(Nc2ccccc2)cc1)c1cccs1`, the inhibition is 19.5% (inactive).
The same measure for `C/C(=N\NC(=O)c1cccc(N/N=C(\C)c2cc(O)ccc2O)c1)c1cc(O)ccc1O`: 28.1% (inactive); for `Cc1ccc(CN2CCN(Cc3ccccc3C(F)(F)F)CC2)cc1`: 17.2% (inactive); for `CCOC(=O)C1=C(COC(=O)/C=C/c2ccc(O)c(OC)c2)NC(=O)NC1C` (stereo not given): 11.2% (inactive).
The same measure for `COc1cc(/C=C/C(=O)OCC(=O)N2CC3(C)CC2CC(C)(C)C3)ccc1O` (stereo not given): 33.5% (inactive); for `COc1ccc(S(=O)(=O)/N=C2\C=C(Nc3ccc(O)cc3)C(=O)c3ccccc32)cc1`: 13.5% (inactive); for `CCn1c(=S)[nH]c2sc3c(c2c1=O)CCCC3`: 10.8% (inactive).
The same measure for `CCc1ccc(O)c(N=Cc2cccc(C)c2O)c1`: 23.4% (inactive); for `N=C(N)c1ccc(N=Nc2c(O)ccc3c2[nH]c2ccccc23)cc1`: 62.4% (inactive); for `CCc1ccc(O)c(N=Cc2ccccc2O)c1`: 33.5% (inactive).
Take `CN(C)c1ccc(C=c2c3cc(O)ccc3n3c2cc(-c2ccccc2)[n+]3C)cc1`: the inhibition is 83.7% (inactive).
Take `Oc1ccc(/C=N/Nc2cc(N3CCOCC3)nc(N3CCOCC3)n2)cc1`: the inhibition is 25.9% (inactive).
The same measure for `Oc1ccc(/C=N/Nc2ccc(C(F)(F)F)cn2)c(O)c1`: 19.4% (inactive); for `O=S(=O)(O)c1cc(O)c(N=Nc2ccc(O)cc2O)c2ccccc12`: 24.4% (inactive).
With `Oc1ccc(-c2[nH]ncc2-c2ccc(Cl)cc2)c(O)c1` the figure was 26.7% (inactive); with `CN(C)c1ccc2c(c1)C(=NO)c1ccccc1-2`, 19.4% (inactive); with `O=C(NCc1ccco1)c1sc(=S)n2c1[nH]c(=O)c1ccccc12`, 31.8% (inactive).
As for `CCN(CC)c1ccc(Nc2nc(Cl)ncc2Br)cc1`, the inhibition is 33.2% (inactive).
The same measure for `CCOc1cc(/C=N/NC(=O)CN2CCCCC2)ccc1O`: 30.3% (inactive); for `CN(c1ccc(O)cc1)c1nc(-c2ccccc2)cs1`: 23.3% (inactive); for `COc1cc(/C=N/Nc2nc3ccccc3[nH]2)ccc1O`: 12.2% (inactive).
With `CCN(c1ccccc1)S(=O)(=O)c1ccc(N2CCN(c3ccc(O)cc3)CC2)nc1` the figure was 27.7% (inactive).
For `CCOc1cc(/C=N/NC(=O)CCCC(=O)NC2CCCCC2)ccc1O`, the inhibition was 20.5% (inactive).
The same measure for `Cc1cc(-c2ccccc2)nc(N/N=C/c2ccc(O)cc2O)n1`: 20.5% (inactive); for `Cc1c(C(=O)N/N=C/c2ccc(O)c(Br)c2)sc(N)c1C#N`: 31.3% (inactive).
Consider `Nc1ccc2nc(C3CCCCC3)[nH]c2c1`, for which the inhibition was 28.4% (inactive).
Regarding `COc1cc(/C=N/NC(=S)NC2CC3CCC2C3)ccc1O` (stereo not given), the inhibition is -0.0456% (inactive).
`COc1cc2c(cc1NC(=O)C(Cl)Cl)-c1ccc(NC(=O)C(Cl)Cl)cc1C2`: the inhibition was 13.1% (inactive).
With `CSc1nc(/C=C2\C=Nc3ccccc32)c(O)n1C` the figure was 7.92% (inactive); with `Cn1c(-c2ccc(Cl)cc2)cnc1NCc1cc2c(cc1[N+](=O)[O-])OCO2`, 22.1% (inactive).
The same measure for `C=CCn1c(SCC(=O)c2ccc(O)c(O)c2)nnc1-c1cccc(Cl)c1`: 29.9% (inactive); for `CN(Cc1ccccc1)Cc1c(O)ccc2ccccc12`: 23.9% (inactive); for `COc1cc(/C=N/NC(=O)CN(Cc2ccccc2)S(=O)(=O)c2ccc3c(c2)OCCO3)ccc1O`: -2.68% (inactive).
With `COc1cccc(CNc2ccc3[nH]c(=O)[nH]c3c2)c1OCc1ccccc1Cl` the figure was -0.282% (inactive); with `Cc1ccccc1C(OCC(O)CN1CCN(CCO)CC1)c1ccccc1` (stereo not given), 29.2% (inactive); with `CCN1CCN(CCOc2ccc(Br)cc2C)CC1`, 23.2% (inactive).
Consider `COc1cc(/C=N/NC(=O)NC23CC4CC(CC(C4)C2)C3)ccc1O`, for which the inhibition is 35.9% (inactive).
With `O=c1c2ccccc2sn1-c1ccc(Cl)cc1` the figure was 75% (inactive); with `CC[n+]1ccc(/C=C/c2ccc(N(C)C)cc2)c2ccccc21`, 31.5% (inactive).
With `COc1cc(/C=N/NC(=O)c2nnn(-c3nonc3N)c2C(C)C)ccc1O`, the inhibition was 15.1% (inactive).
On to `CN1CCN(/N=C/c2nc(-c3ccccc3)n3ccccc23)CC1`, for which the inhibition is 30.1% (inactive).
For `CC(=O)N1CCN(c2ccc(Nc3ncnc4c3oc3ccccc34)cc2)CC1`, the inhibition was 8.13% (inactive).
With `CCOc1cc(/C=N/NC(=O)c2ccccc2-n2cccc2)ccc1O` the figure was 30.4% (inactive); with `CN(C)c1ccc(N=C/C=C2\N(C)c3ccccc3C2(C)C)cc1`, 22.7% (inactive); with `COc1cc(/C=N/NC(=O)c2ccc(-n3cccc3)cc2)ccc1O`, 12.4% (inactive).
For `COc1cc(/C=N/NC(=O)C2(O)c3ccccc3-c3ccccc32)ccc1O`, the inhibition is 25.6% (inactive).
Take `COc1ccc(Oc2cn[nH]c2-c2ccc(O)cc2O)cc1`: the inhibition is 17.2% (inactive).
The same measure for `Cc1cc(-c2ccccc2)nc(N/N=C/c2ccc(N(C)C)cc2)n1`: 23.8% (inactive); for `COc1cc(-c2nc3ccc(C)cn3c2Nc2ccc3c(c2)OCCO3)ccc1O`: 21.3% (inactive); for `CCOC(=O)c1cc(NCc2cccs2)ccc1N1CCOCC1`: 30.4% (inactive).
Regarding `O=C(N/N=C/c1ccc(O)cc1)Nc1cccc2nsnc12`, the inhibition is 33.1% (inactive).
The same measure for `CC(=O)Nc1ccc(Oc2nc(-c3ccccn3)nc3ccccc23)cc1`: 26% (inactive).
Turning to `CCCS(=O)(=O)N1CCN(CC2CC3C=CC2C3)CC1` (stereo not given), the inhibition is 10.6% (inactive).
With `O=c1c2ccccc2sn1-c1ccc(Cl)cc1Cl`, the inhibition is 79.5% (inactive).
With `O=[N+]([O-])c1cccc(/C=N/n2c(-c3cccnc3)n[nH]c2=S)c1` the figure was 32.9% (inactive); with `C=CCn1c(N/N=C/c2ccc(O)cc2)nc2ccccc2c1=O`, 18.4% (inactive).
In the case of `COc1cc(CCNC2=CC(=O)c3ncccc3C2=O)ccc1O`, the inhibition was 23.7% (inactive).
As to `C/C(=N\Nc1ccc(S(=O)(=O)N2CCCCC2)cn1)c1ccc(O)cc1`, the inhibition was 27.3% (inactive).
In the case of `COc1ccccc1N=NNc1ccccc1OC`, the inhibition was 28.7% (inactive).
With `CC(C)(C)N1C(=O)c2ccc(C(=O)Nc3ccc(O)cc3)cc2C1=O` the figure was 24.3% (inactive); with `Cn1c(-c2ccc3c(c2)OCO3)cnc1NCc1ccccc1Cl`, 27.7% (inactive); with `COc1cccc(Nc2nc(-c3ccc(O)cc3)cs2)c1`, 31.8% (inactive).
For the molecule `C=CCn1c(=O)/c(=C/c2ccc(O)cc2)s/c1=C(/C#N)c1nnc2n1CCCCC2`, the inhibition is 18.2% (inactive).
As for `COc1ccc(CNc2ncc(-c3ccc(F)cc3)n2C)c2ccccc12`, the inhibition is 17.2% (inactive).
With `CCOC(=O)/C(C#N)=C\c1c(OCC)n(CC)c2ccccc12` the figure was 19.7% (inactive); with `Cc1cccc(C)c1OCCCCN1CCNCC1`, 32% (inactive).
The same measure for `CC1(C)OC(=O)C(=NNc2ccc(O)cc2)C(=O)O1`: 20.7% (inactive); for `CCN(CC)S(=O)(=O)c1cccc(NC(=O)CNC2CCCCCC2)c1`: 31% (inactive).
Consider `C#CCOCCOCCOCCNc1nc(N2CCN(C(=O)[C@H](CCCCN)n3cc([C@@H](N)CC(C)C)nn3)CC2)nc(N2CCN(C(=O)[C@H](CCCCN)n3cc([C@@H](N)CC(C)C)nn3)CC2)n1`, for which the inhibition was 39.7% (inactive).
As for `COc1cc(/C=C2\SC(=Nc3c(C)n(C)n(-c4ccccc4)c3=O)NC2=O)ccc1O`, the inhibition was 22.8% (inactive).
The same measure for `Nc1ccc2nc(-c3ccccc3)[nH]c2c1`: 26.8% (inactive); for `Oc1ccc(Cl)cc1C=Nc1ccc2c3c(cccc13)CC2`: 29.6% (inactive).
The same measure for `Nc1ccc(-c2nc3ccc(N)cc3s2)cc1`: 22.9% (inactive); for `COc1cc2[nH]c(=S)nc(NCCc3ccc(S(N)(=O)=O)cc3)c2cc1OC`: 17.7% (inactive).
With `Cc1c(O)ccc(/C(Cc2ccc3ccccc3n2)=N\O)c1O` the figure was 25.3% (inactive).
As to `Oc1ccc(/C=N/Nc2cc(N3CCOCC3)nc(N3CCOCC3)n2)cc1O`, the inhibition is 7.37% (inactive).
The same measure for `Cc1ccccc1-c1ccc(Nc2ccc(N3CCOCC3)cc2)nn1`: 33.6% (inactive).
The same measure for `CC1=NN(c2ccccc2)C(=O)/C1=C/C=C/C=C/N(C)C`: 21.7% (inactive); for `Cc1ccc(C2C=NN(c3ccccc3)C2=O)cc1` (stereo not given): -3.99% (inactive).
Regarding `S=c1[nH]c2ccccc2n2c(=S)[nH]nc12`, the inhibition was 23.8% (inactive).
The same measure for `O=C1CCCC/C1=C\Nc1ccc(O)cc1`: 30.3% (inactive); for `O=C(Nc1ccccc1C(=O)N/N=C/c1ccc(O)cc1)c1ccccc1`: 25.8% (inactive); for `Cc1ccc(Nc2n[nH]c(=S)s2)cc1`: 23.2% (inactive).
The same measure for `C#CCOCCOCCOCCNc1nc(N2CCN(C(=O)[C@H](CCCCN)n3cc([C@@H](N)C(C)CC)nn3)CC2)nc(N2CCN(C(=O)[C@H](Cc3cc4ccccc4[nH]3)n3cc([C@@H](N)C(C)CC)nn3)CC2)n1` (stereo not given in full): 54.2% (inactive); for `Fc1ccc(CNc2ccc(N3CCN(Cc4ccccc4)CC3)cc2)cc1`: 7.97% (inactive).
With `Cc1cc(SCC(=O)c2ccc(O)c(O)c2)nc2ccccc12` the figure was 5.6% (inactive); with `COc1ccc(NC(=O)n2ncc3cc(Cl)ccc32)cc1OC`, 23.6% (inactive).
On to `COc1ccc(C(CNC(=O)c2cc3ccccc3cc2O)N2CCOCC2)cc1` (stereo not given), for which the inhibition was 18% (inactive).
As for `CC1CCCCN1Cc1c(O)ccc2c(=O)c(-c3nc4ccccc4s3)c(N)oc12` (stereo not given), the inhibition is 30.4% (inactive).
The same measure for `CCN(CC)CCCC(C)NC(=O)c1c(NC(=O)c2ccccc2)sc2c1CCCC2` (stereo not given): 24.9% (inactive).
